Most compounds without a hit are left out; they make up all but 2.9% or so of the library.
CF NFkB block – cystic fibrosis NF-kB activation inhibition | KKLEB NF-kB-GFP reporter, PAF-induced, GFP fluorescence overnight | inhibition, % at 5 µM | 360,000 tested, 0.86% active;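 active = at least 50% inhibition at 5 µM, scaled per plate between neutral and stimulator controls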;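 note: PAF is a Pseudomonas aeruginosa culture filtrate used as stimulus; plate controls were PAF-stimulated DMSO wells for no effect and unstimulated DMSO wells for full effect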
LMP1 NFkB inh – inhibitors of Epstein-Barr LMP1-induced NF-kappaB reporter | 350,000 tested, 0.69% active | inhibition, % at 12.5 µM | LMP1-induced NF-kappaB luciferase reporter cells, luminescence | AID 504558; in the data active = inhibition above about 41%;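 note: 0% = neutral control wells and 100% = reference inhibitor control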
Shn3 inh set2 – inhibitors of Schnurri-3 3'UTR reporter in osteoblasts | AID 588674 | Clone20 osteoblast Shn3 3'UTR firefly luciferase, 24 h | inhibition, % at 12.5 µM | 360,000 tested, 0.52% active;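 active = mean inhibition of at least 75% with every replicate also reaching 75%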;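 note: 0% = median of neutral control wells and 100% = pilot-screen positive control compound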
Peg3 promoter – reduces Peg3 promoter-driven luciferase expression in HeLa | AID 588405 | inhibition, % at 20 µM | HeLa PEG-Prom luciferase reporter, luminescence, overnight | 360,000 tested, 1.7% active;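 active = inhibition of at least 50% at 20 µM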
KKLEB tox – CF airway cell cytotoxicity counter-screen. KKLEB CF airway cells viability, ATPlite luminescence, overnight; active compounds read low; cells stimulated with P. aeruginosa culture filtrate. activity change (cytotoxicity), % at 5 µM. 360,000 tested, 0.36% active;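 active = corrected activity change at or below -50% at 5 µM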
MITF TRPM1 inh – inhibitors of MITF-driven TRPM1 promoter in melanoma cells. SK-MEL-5 TRPM1 promoter luciferase, 24 h. inhibition, % at 12.5 µM. 330,000 tested, 0.83% active. AID 488899;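 active = mean inhibition across replicates of 60% or more, whatever share of single replicates reaches that level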
CF NFkB conf – CF NF-kB inhibition confirmation, single concentration; shares compounds with CF NFkB block; KKLEB CF airway cells, PAF-induced NF-kB-GFP fluorescence, overnight; inhibition, % at 5 µM; 1,300 tested, 64% active; AID 602472; in the data active = inhibition above about 40%;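 note: stimulus PAF is a Pseudomonas aeruginosa filtrate and not platelet activating factor; plate controls were DMSO wells with stimulus for no effect and unstimulated DMSO wells for full effect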
Numbers without * were called inactive; nt = not tested or not shown.

SMILES | CF NFkB block | LMP1 NFkB inh | Shn3 inh set2 | Peg3 promoter | KKLEB tox | MITF TRPM1 inh | CF NFkB conf
C=C1C(=O)OC2CC3(C)OC3C3OC3C3=CC(OC3=O)C12 (stereo unspecified) | 88.1* | nt | 94.2* | 96.3* | -34.4 | nt | 61.1*
COc1cc2c(c(OC)c1OC)-c1ccc(O)cc1C(NC(C)=O)CC2 (stereo unspecified) | 66.6* | -4.5 | 25.1 | -37.9 | -18.3 | 61.3* | 87.8*
Cc1ncc2n1-c1ccc(Cl)cc1C(c1ccccc1F)=NC2 | -27.2 | 15.6 | -0.1 | -16.5 | -4.9 | 5.2 | nt
C=C1C(=O)OC2CC3(C)OC3CCC(C)=CC(OC(C)=O)C12 (stereo unspecified) | 91.0* | 55.2* | 2.3 | 94.7* | 2.0 | 69.9* | 89.2*
O=C(C1CCCCC1)N1Cc2ccccc2-n2nncc2C1 | 0.5 | 5.2 | -23.1 | -12.6 | -8.2 | nt | nt
N#Cc1ccc(NC(=S)N2Cc3ccccc3-n3nncc3C2)cc1 | 2.4 | 6.3 | 33.4 | -12.8 | 1.9 | nt | nt
O=c1[nH]c2ccccc2n1C1CCN(C(c2cccc3ccccc23)c2nnnn2Cc2ccccc2)CC1 (stereo unspecified) | 85.9* | nt | 6.5 | 81.5* | -47.8 | nt | 104.8*
CC1(C)C(=O)CCC2C1=CCC1C2CCC2(C)C(O)CCC12 (stereo unspecified) | 17.6 | -1.0 | -11.1 | 7.2 | -4.3 | 0.9 | nt
CC(=O)O[C@H]1CC[C@@]2(C)C(=CC[C@@H]3[C@@H]2CC[C@]2(C)C(=O)CC[C@@H]32)C1 | -27.9 | 9.6 | 71.9 | 6.9 | -0.4 | -7.1 | nt
COc1ccc(-n2nnnc2C(c2cccc3ccccc23)N2CCC3(CC2)C(=O)NCN3c2ccccc2)cc1 (stereo unspecified) | 6.6 | nt | 5.4 | 14.5 | -25.1 | nt | nt
N#CC1c2ccccc2-n2nncc2CN1Cc1cc(Cl)cc(Cl)c1 (stereo unspecified) | 90.4* | 62.4* | 80.6 | 95.9* | -49.9 | 97.5* | 115.9*
COc1cccc(C(c2nnnn2C2CCCC2)N2CCC3(CC2)C(=O)NCN3c2ccccc2)c1OC (stereo unspecified) | -14.8 | nt | 4.2 | 15.4 | 0.6 | nt | nt
COc1cc(C2c3cc4c(cc3CC3COC(=O)C32)OCO4)cc(OC)c1O (stereo unspecified) | 54.5* | 1.1 | -31.8 | -49.1 | -29.7 | 58.4 | 70.7*
COc1ccc(C[C@H]2NC[C@H](O)[C@H]2OC(C)=O)cc1 | 87.8* | 90.6* | 93.9* | 93.9* | -44.6 | 82.9* | 115.6*
CCOC(=O)c1cc2c(cn1)[C@H](CCO)NC2 | 1.7 | -4.5 | -22.9 | -14.1 | 5.7 | 1.6 | nt
COc1ccc(-n2nnnc2C(c2cccs2)N2CCC(n3c(=O)[nH]c4ccccc43)CC2)cc1 (stereo unspecified) | 79.2* | nt | 30.2 | 70.6* | -18.3 | nt | 96.8*
O=C1NCN(c2ccccc2)C12CCN(C(c1ccccc1)c1nnnn1-c1ccc3c(c1)OCCO3)CC2 (stereo unspecified) | -16.4 | nt | -3.0 | 25.2 | -9.5 | nt | nt
C=CC[C@@H](CC/C=C/C=C/CC/C=C\[C@@H]1CSC([C@@H]2C[C@@H]2C)=N1)OC | 54.0* | 14.4 | 13.8 | -10.3 | -30.9 | 67.4* | 48.0*
S=P(NCCSCc1ccccc1)(N1CC1)N1CC1 | -1.2 | 7.3 | 15.6 | 12.9 | 30.9 | -2.5 | nt
O=C(COc1ccccc1)N1CCN(C/C=C/c2ccccc2)CC1 | -9.9 | 6.9 | 14.0 | 9.2 | 14.4 | 4.4 | nt
CC(C)(C)n1nnnc1C(c1ccnc2ccccc12)N1CCC2(CC1)C(=O)NCN2c1ccccc1 (stereo unspecified) | 6.7 | nt | -5.4 | 2.2 | -2.6 | nt | nt
COc1ccc(-n2nnnc2C(c2cccc(OC)c2OC)N2CCC(n3c(=O)[nH]c4ccccc43)CC2)cc1 (stereo unspecified) | 84.1* | nt | 17.7 | 55.3* | -22.8 | nt | 41.1*
C[C@H]1C[C@@H](C)C(=O)[C@@H]([C@H](O)CC2CC(=O)NC(=O)C2)C1 | 82.5* | 73.5* | 90.1* | 90.0* | 6.9 | nt | 104.2*
COC(=O)C1=C(c2ccc(F)cc2OCc2ccccc2)C[C@@H]2CC[C@H]1N2C(=O)NCc1ccc2c(c1)OCO2 | 15.9 | -35.8 | 20.3 | 19.5 | -19.6 | -11.0 | nt
